# Experimental data reported in the supplement of paper PMC8728848.
# This is one part of a sample in which the strongest signals are shown more often than they occur.
# Experiments:
# Test in all cases: glycan array binding signal (z-score within array); higher = stronger binding
# Details in all cases: glycan notation: IUPAC condensed, linker removed
# [1] = target: Fuc(a1-2)Gal(b1-3)GalNAc(b1-3)Gal
# How it was run: (§1)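 From the Consortium for Functional Glycomics database, 3228 arrays were curated, keeping only those whose protein sequence was available. Binding is given as a within-array Z-score averaged across arrays sharing a protein sequence and across linkers. Negative Z-scores can be read as non-binding.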
# [2] = target: Fuc(a1-2)Gal(b1-4)[Fuc(a1-3)]GalNAc(b1-3)Gal(b1-4)[Fuc(a1-3)]GlcNAc
# How it was run: as §1
# [3] = target: Fuc(a1-3)[GalNAc(b1-4)]Gal(b1-4)GlcNAc
# How it was run: as §1
# [4] = target: Gal(b1-3)[GlcNAc(b1-6)]GlcNAc
# How it was run: as §1
# [5] = target: Gal(b1-4)GlcNAc(b1-3)Gal(b1-4)[Fuc(a1-3)]GlcNAc(b1-3)Gal(b1-4)[Fuc(a1-3)]GlcNAc
# How it was run: as §1
# [6] = target: GalNAc(b1-4)GlcNAc
# How it was run: as §1
# [7] = target: GlcNAc(a1-3)Gal(b1-4)GlcNAc
# How it was run: as §1
# [8] = target: GlcNAc(b1-3)Gal(b1-3)GalNAc
# How it was run: as §1
# [9] = target: GlcNAc(b1-4)GlcNAc(b1-4)GlcNAc(b1-4)GlcNAc(b1-4)GlcNAc
# How it was run: as §1
# [10] = target: GlcNAc(b1-4)GlcNAc(b1-4)GlcNAc(b1-4)GlcNAc(b1-4)GlcNAc(b1-4)GlcNAc
# How it was run: as §1
# [11] = target: Neu5Ac(a2-3)Gal(b1-3)[Neu5Ac(a2-3)Gal(b1-4)]GlcNAc
# How it was run: as §1
# [12] = target: Neu5Ac(a2-3)Gal(b1-4)Glc
# How it was run: as §1
# [13] = target: Neu5Ac(a2-3)Gal(b1-4)GlcNAc(b1-3)Gal(b1-4)GlcNAc
# How it was run: as §1
# [14] = target: Neu5Ac(a2-3)Gal(b1-4)GlcNAc(b1-3)Gal(b1-4)GlcNAc(b1-3)Gal(b1-4)GlcNAc
# How it was run: as §1
# [15] = target: Neu5Ac(a2-8)Neu5Ac(a2-8)Neu5Ac(a2-8)Neu5Ac(a2-3)[GalNAc(b1-4)]Gal(b1-4)Glc
# How it was run: as §1
# [16] = target: Neu5Gc(a2-3)Gal(b1-4)GlcNAc
# How it was run: as §1
# [17] = target: Fuc(a1-2)Gal(b1-4)GlcNAc(b1-3)Gal(b1-4)GlcNAc
# How it was run: as §1
# [18] = target: Fuc(a1-2)Gal(b1-4)GlcNAc(b1-3)Gal(b1-4)GlcNAc(b1-3)Gal(b1-4)GlcNAc
# How it was run: as §1
# [19] = target: Fuc(a1-2)Gal(b1-4)[Fuc(a1-3)]GlcNAc(b1-3)Gal(b1-4)[Fuc(a1-3)]GlcNAc(b1-3)Gal(b1-4)[Fuc(a1-3)]GlcNAc
# How it was run: as §1
# [20] = target: Fuc(a1-2)[Gal(a1-3)]Gal(b1-4)Glc
# How it was run: as §1
# [21] = target: Fuc(a1-2)[Gal(a1-3)]Gal(b1-4)[Fuc(a1-3)]GlcNAc
# How it was run: as §1
# [22] = target: Fuc(a1-2)[GalNAc(a1-3)]Gal(b1-4)GlcNAc
# How it was run: as §1
# [23] = target: Fuc(a1-2)[GalNAc(a1-3)]Gal(b1-4)[Fuc(a1-3)]GlcNAc
# How it was run: as §1
# [24] = target: Gal(b1-2)Gal
# How it was run: as §1
# [25] = target: Gal(b1-3)GalNAc(b1-4)Gal(b1-4)Glc
# How it was run: as §1
# [26] = target: Gal(b1-4)Glc6S
# How it was run: as §1
# [27] = target: Gal3S6S(b1-4)GlcNAc6S
# How it was run: as §1
# [28] = target: Gal6S(b1-4)GlcNAc
# How it was run: as §1
# [29] = target: GlcNAc(b1-3)Gal(b1-4)GlcNAc
# How it was run: as §1
# [30] = target: GlcNAc(b1-4)[GlcNAc(b1-6)]GalNAc
# How it was run: as §1
# [31] = target: Man(a1-2)Man(a1-2)Man(a1-3)Man
# How it was run: as §1
# [32] = target: Neu5Ac(a2-3)Gal(b1-3)GalNAc(b1-3)Gal(a1-4)Gal(b1-4)Glc
# How it was run: as §1
# [33] = target: Neu5Ac(a2-3)Gal(b1-3)GalNAc6S
# How it was run: as §1
# [34] = target: Neu5Ac(a2-3)GalNAc(b1-4)GlcNAc
# How it was run: as §1
# [35] = target: Neu5Ac(a2-6)Gal(b1-4)GlcNAc
# How it was run: as §1
# [36] = target: Neu5Ac(a2-6)Gal(b1-4)GlcNAc(b1-3)Gal(b1-4)[Fuc(a1-3)]GlcNAc(b1-3)Gal(b1-4)[Fuc(a1-3)]GlcNAc
# How it was run: as §1
# [37] = target: Neu5Ac9Ac(a2-6)Gal(b1-4)GlcNAc
# How it was run: as §1
Binder,glycan array binding signal (z-score) [1],glycan array binding signal (z-score) [2],glycan array binding signal (z-score) [3],glycan array binding signal (z-score) [4],glycan array binding signal (z-score) [5],glycan array binding signal (z-score) [6],glycan array binding signal (z-score) [7],glycan array binding signal (z-score) [8],glycan array binding signal (z-score) [9],glycan array binding signal (z-score) [10],glycan array binding signal (z-score) [11],glycan array binding signal (z-score) [12],glycan array binding signal (z-score) [13],glycan array binding signal (z-score) [14],glycan array binding signal (z-score) [15],glycan array binding signal (z-score) [16],glycan array binding signal (z-score) [17],glycan array binding signal (z-score) [18],glycan array binding signal (z-score) [19],glycan array binding signal (z-score) [20],glycan array binding signal (z-score) [21],glycan array binding signal (z-score) [22],glycan array binding signal (z-score) [23],glycan array binding signal (z-score) [24],glycan array binding signal (z-score) [25],glycan array binding signal (z-score) [26],glycan array binding signal (z-score) [27],glycan array binding signal (z-score) [28],glycan array binding signal (z-score) [29],glycan array binding signal (z-score) [30],glycan array binding signal (z-score) [31],glycan array binding signal (z-score) [32],glycan array binding signal (z-score) [33],glycan array binding signal (z-score) [34],glycan array binding signal (z-score) [35],glycan array binding signal (z-score) [36],glycan array binding signal (z-score) [37]
chitinase 3-like protein 2 (Homo sapiens) (protein) YKLVCYFTQWSQDRQEPGKFTPENIDPFLCSHLIYSFASIENNKVIIKDKSEVMLYQTINSLKTKNPKLKILLSIGGYLFGSKGFHPMVDSSTSRLEFINSIILFLRNHNFDGLDVSWIYPDQKENTHFTVLIHELAEAFQKDFTKSTKERLLLTAGVSAGRQMIDNSYQVEKLAKDLDFINLLSFDFHGSWEKPLITGHNSPLSKGWQDRGPSSYYNVEYAVGYWIHKGMPSEKVVMGIPTYGHSFTLASAETTVGAPASGPGAAGPITESSGFLAYYEICQFLKGAKITRLQDQQVPYAVKGNQWVGYDDVKSMETKVQFLKNLNLGGAMIWSIDMDDFTGKSCNQGPYPLVQAVKRSLGSL,-0.164,-0.22,-0.196,-0.209,-0.183,2.63,-0.271,-0.22,7.67,9.06,-0.116,-0.233,-0.269,-0.127,1.51,0.093,–,–,–,–,–,–,–,–,–,–,–,–,–,–,–,–,–,–,–,–,–
"CLEC-6 (Homo sapiens), Q8WXI8 (protein) MGLEKPQSKLEGGMHPQLIPSVIAVVFILLLSVCFIASCLVTHHNFSRCKRGTGVHKLEHHAKLKCIKEKSELKSAEGSTWNCCPIDWRAFQSNCYFPLTDNKTWAESERNCSGMGAHLMTISTEAEQNFIIQFLDRRLSYFLGLRDENAKGQWRWVDQTPFNPRRVFWHKNEPDNSQGENCVVLVYNQDKWAWNDVPCNFEASRICKIPGTTLN",6.22,–,–,–,–,–,–,–,–,–,–,–,–,–,–,–,-0.176,-0.295,0.12,-0.282,-0.276,-0.239,-0.102,-0.038,-0.328,-0.263,6.21,-0.239,-0.077,-0.138,1.94,-0.144,-0.077,-0.104,-0.221,1.59,-0.166
